This passage reports Potency results from PubChem BioAssay AID493170 (National Center for Advancing Translational Sciences (NCATS), 2011).

Records with an inconclusive call do not appear. Entries that show only a call come without a potency. The source made the active and inactive calls. Calls follow the shape of the dose curve; as a rule, active = well fitted inhibition curve with a large enough effect; inconclusive = small, poorly fitted or top-dose-only effect, or effect the other way; inactive = flat fitted curve, though single readings scatter.
Potency is read from the fitted curve at half-maximal effect.

Ubiquitin carboxyl-terminal hydrolase 2 (Homo sapiens), sequence (O75604 whole entry, looked up): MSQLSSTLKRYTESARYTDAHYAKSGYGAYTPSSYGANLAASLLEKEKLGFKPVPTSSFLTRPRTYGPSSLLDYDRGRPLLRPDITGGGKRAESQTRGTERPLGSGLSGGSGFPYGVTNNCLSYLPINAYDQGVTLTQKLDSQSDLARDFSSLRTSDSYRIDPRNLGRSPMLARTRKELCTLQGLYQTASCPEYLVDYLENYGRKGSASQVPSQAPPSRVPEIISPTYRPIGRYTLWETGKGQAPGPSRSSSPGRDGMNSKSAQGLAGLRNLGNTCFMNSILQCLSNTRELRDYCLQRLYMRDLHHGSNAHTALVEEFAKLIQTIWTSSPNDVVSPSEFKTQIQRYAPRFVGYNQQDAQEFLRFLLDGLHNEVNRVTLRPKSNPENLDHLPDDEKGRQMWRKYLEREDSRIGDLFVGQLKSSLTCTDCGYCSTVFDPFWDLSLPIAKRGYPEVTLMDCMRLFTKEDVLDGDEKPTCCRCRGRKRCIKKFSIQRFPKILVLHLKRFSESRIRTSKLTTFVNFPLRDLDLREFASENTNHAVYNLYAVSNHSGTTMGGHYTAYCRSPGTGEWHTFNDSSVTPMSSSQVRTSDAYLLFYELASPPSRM

The assay concerns the target Ubiquitin carboxyl-terminal hydrolase 2 (Homo sapiens) (UniProt O75604). As to the kind of experiment: Ub-rhodamine 110 based assay for inhibitors Ubiquitin-specific Protease USP2a. Also: nearly all actives have a fitted effect of over 50% in size. Conditions: USP2a Ub-rhodamine110 cleavage, fluorescence; series mostly up to 38.3 µM. In short, it runs like this:
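Kinetic fluorescence (485/531 nm) read each minute over 7 min after adding Ub-Rhod110 (150 nM final) to USP2a (5 nM final). The enzyme had 30 min RT exposure to compounds beforehand in Tris pH 8.0 buffer with CaCl2, CHAPS and beta-ME.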
In the case of `O=C(Nc1cnn(Cc2ccccc2)c1)c1nc2ncccn2n1`, the Potency result is “inactive”. The result for `Cc1ccc(/C(N)=N/OC(=O)Oc2ccccc2)cc1` reads “inactive”; that for `CCOC(=O)COc1ccccc1/C=N/O`, “inactive”. For the compound `N#Cc1c(NC(=O)CSc2ncnc3sccc23)oc(-c2ccco2)c1-c1ccco1`, the Potency was 3.98 µM (active). As for `CC(C)c1ccc(CCNC(=O)c2ccc([N+](=O)[O-])cc2)cc1`, the Potency result is “inactive”. `O=C1/C(=C/C=C/c2ccco2)SC(=S)N1c1ccc(O)cc1`: the Potency was 3.55 µM (active).

For the compound `Cc1ccc(CSC2=Nc3ccccc3C3=NC(CC(=O)NCc4ccco4)C(=O)N23)cc1` (centres undefined), the Potency is 8.91 µM (active). The result for `Nn1c(Nc2ccccc2)nc2ccccc2c1=O` reads “inactive”; that for `CCCNC(=O)NCc1ccc(N2CCCC2=O)cc1`, “inactive”; that for `CC(=O)c1c(N2CCCC2)[nH]c(-c2ccccc2)nc1=S`, “inactive”. As to `COC(=O)c1c(N2C(=O)CCC2=O)sc2c1CCCC2`, the Potency result was “inactive”. The result for `O=C1N=c2ccccc2=C1c1sc(Nc2ccc(O)cc2)nc1O` reads 7.94 µM (active).

As for `O=C(NC12CC3CC(CC(C3)C1)C2)C1=COCCO1`, the Potency entry was “inactive”. With `CCCCn1c(SCC(=O)N2CCC(C)CC2)nc2cc(S(N)(=O)=O)ccc21`, the Potency entry is “inactive”. With `COC(=O)c1[nH]c2ccccc2c1NC(=O)CN1CCCc2ccccc21` the entry was “inactive”; with `COC(=O)c1[nH]c2cc(OC)ccc2c1N`, “inactive”; with `CCOC(=O)c1c(C)n(-c2ccc(C)cc2)c2ccc(OCC(O)CN3CCN(C)CC3)cc12` (centres undefined), “inactive”.

With `O=C(c1ccc(CS(=O)(=O)c2ccc(Br)cc2)o1)N1CCCC1`, the Potency result was “inactive”. For `CCOc1ccccc1C(=O)Nc1nnc(C(C)C)s1`, the Potency result was “inactive”. The result for `O=C(N/N=C1\CC(c2ccccc2)Oc2ccccc21)c1ccc(O)cc1` (centres undefined) reads “inactive”; that for `CC(=O)Nc1ccc(Nc2cc(C)nc(Nc3ccc(NC(C)=O)cc3)n2)cc1`, “inactive”; that for `CCSc1nc(N2CCCCC2)c2c(c1C#N)CCCC2`, “inactive”.

As for `COc1ccc(O)c(-c2cc(-c3ccc(F)cc3)n[nH]2)c1`, the Potency entry is “inactive”. For the compound `CC1CCc2c(sc3nc(CN4CCOCC4)nc(NS(=O)(=O)c4cccc([N+](=O)[O-])c4)c23)C1` (centres undefined), the Potency is 10 µM (active). Take `O=C(CCSCc1ccc(Cl)cc1)NCCc1ccccc1`: the Potency result was “inactive”.

Regarding `O=C(CCS(=O)(=O)c1ccc(Br)s1)NC1CCCC1`, the Potency entry is “inactive”. The result for `CCn1c(COc2ccc(C)cc2)nnc1SCC(=O)Nc1ccc2c(c1)OCCO2` reads “inactive”; that for `CN(C)c1ccc(C(CN)c2c[nH]c3ccccc23)cc1` (centres undefined), “inactive”.

For `CCN(CC)c1ccc2nc3ccccc3[n+](CC)c2c1`, the Potency result was “inactive”.

Consider `CCn1c(=O)c(C(=O)Nc2ccccc2S(N)(=O)=O)c(O)c2ccccc21`, for which the Potency was 5.62 µM (active). With `CC(C)C(=O)Nc1ccc(C(=O)N2CCCCCC2)cc1` the entry was “inactive”; with `C(=N\N(c1ccccc1)c1ccccc1)/c1ccccn1`, “inactive”; with `CCC(C)(C)n1nnnc1C(c1ccc(C)cc1)N1CCCC1` (centres undefined), “inactive”.

Turning to `O=C(Oc1ccccc1C(=O)Nc1ccccc1)c1ccccc1Br`, the Potency entry is “inactive”. Consider `CCCn1c(C)cc(C)c(C#N)c1=O`, for which the Potency entry was “inactive”.

In the case of `Cc1ccc(OCC(=O)Nc2ccc(N3CCCC3)cc2)cc1C`, the Potency is 10 µM (active). Regarding `O=[N+]([O-])c1ccc2nc(C(O)C(O)c3nc4ccc([N+](=O)[O-])cc4[nH]3)[nH]c2c1` (centres undefined), the Potency is 11.2 µM (active). Consider `Cc1cccc(OCC(=O)Nc2ccc(N3CCCC3)cc2)c1C`, for which the Potency was 11.2 µM (active). As to `CCOc1cc(/C=C/c2nc3cc(C)c(C)cc3s2)ccc1OCC(=O)N1CCOCC1`, the Potency result was “inactive”.
